The list is not random: actives were taken first. Their share in the collection is about 0.44%.
Rango dissoc inh – inhibition of RanGTP-driven Rango-importin beta dissociation; O95149+P62826; Biochemical FRET Rango-importin beta, RanGTP-induced dissociation; Potency, µM (highest dose often 46.1 µM), inactives show at the top dose activity change, negative = inhibition; hit rate 0.071% among 340,000; AID 540253; calls by dose curve; note: % of control where 0% means no effect; nearly all actives have a fitted effect of over 45% in size
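Two FRET readings bracket the reaction: one 5 min after compound meets Rango–importin beta, another 45 min after RanGTP-RCC1 (0.6 uM Ran, 0.2 uM RCC1, 2 mM GTP) is added. Only the second defines inhibition.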
Chronic BCR inh – inhibitors of chronic active B-cell receptor signaling; ABC-DLBCL IkBa-CBG/CBR reporter, luminescence ratio, 4 h; Potency, µM (highest dose often 46.1 µM), inactives show top-dose activity change, negative = inhibition, hits mostly inhibitors; hit rate 0.05% among 340,000; AID 493014; active = well fitted inhibition curve with a large enough effect in the signal ratio, with a control signal flat, not every such curve was filed as active; inconclusive = small, poorly fitted or top-dose-only effect, or effect the other way, or a change in a side signal; the % refers to the signal ratio;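 note: plate controls were basal doxycycline-induced cells for no effect and cells given 10 µM MG132 for full effect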
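Cell line TMD8 (human ABC DLBCL), stably expressing tet-inducible CBG68-IkBa fusion and CBR; IMDM/0.5% FBS; cpd up to 46 uM; dox induction, 4 h, 37C/5% CO2; dual luminescence; green/red ratio; MG132 control.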
LMNA splice mod – changes lamin A minigene splicing in HeLa cells; HeLa LMNA splicing GFP/RFP minigene ratio, 48 h; Potency, µM (highest dose often 46.1 µM), for inactives: at the top dose ratio change, negative = inhibition, usual class: inhibitors; hit rate 0.01% among 200,000; AID 1487; active = well fitted inhibition curve with a large enough effect in the signal ratio, with a control signal flat, not every such curve was filed as active; inconclusive = small, poorly fitted or top-dose-only effect, or effect the other way, or a change in a side signal; the % refers to the signal ratio; note: % is set by controls: 0 for no effect and ±100 for the full control effect
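Read-out is the ratio of GFP to DsRed2 object intensity, acquired by 488 nm laser-scanning cytometry on HeLa lamin A-EGFP minigene reporter cells. Compound incubation 48 hrs at 37 °C in Opti-MEM with 2% FBS; DMSO 0.5% final.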
Rango-impB inh – prevents formation of the Rango-importin beta complex. Rango CFP/YFP FRET sensor + importin beta, 45 min. Potency, µM (highest dose often 92.2 µM), inactives show top-dose inhibition of complex formation. hit rate 0.031% among 340,000. AID 540263; calls by dose curve;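 note: 0% = DMSO wells and 100% = buffer wells lacking importin beta; nearly all actives have a fitted effect of over 15% in size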
Target sequence (Q14974 whole entry, looked up): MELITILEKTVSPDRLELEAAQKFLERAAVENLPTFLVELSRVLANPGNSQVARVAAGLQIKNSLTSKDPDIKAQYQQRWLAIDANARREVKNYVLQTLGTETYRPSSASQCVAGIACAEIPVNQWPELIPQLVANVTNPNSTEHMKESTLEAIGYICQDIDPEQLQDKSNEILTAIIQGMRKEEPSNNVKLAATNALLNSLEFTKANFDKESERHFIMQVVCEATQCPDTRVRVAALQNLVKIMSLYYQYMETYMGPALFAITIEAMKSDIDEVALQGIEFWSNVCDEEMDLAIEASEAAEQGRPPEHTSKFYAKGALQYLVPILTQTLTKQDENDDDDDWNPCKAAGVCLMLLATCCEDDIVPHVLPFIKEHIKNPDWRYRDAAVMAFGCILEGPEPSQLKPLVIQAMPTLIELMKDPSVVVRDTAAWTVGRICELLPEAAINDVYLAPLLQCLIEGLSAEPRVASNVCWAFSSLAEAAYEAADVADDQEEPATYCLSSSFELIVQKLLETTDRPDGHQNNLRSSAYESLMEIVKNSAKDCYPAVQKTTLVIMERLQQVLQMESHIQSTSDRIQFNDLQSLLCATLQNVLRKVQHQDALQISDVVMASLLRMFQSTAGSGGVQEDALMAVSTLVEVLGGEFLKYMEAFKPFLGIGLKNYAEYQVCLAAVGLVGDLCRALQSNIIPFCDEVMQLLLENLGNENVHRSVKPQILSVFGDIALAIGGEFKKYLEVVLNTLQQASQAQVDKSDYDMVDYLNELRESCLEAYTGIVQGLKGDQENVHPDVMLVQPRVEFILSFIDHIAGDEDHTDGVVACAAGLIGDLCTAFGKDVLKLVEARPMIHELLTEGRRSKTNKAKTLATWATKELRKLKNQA
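Inhibition scored from the CFP 486 nm/YFP 530 nm FRET ratio 45 min after adding 0.125 microM importin beta to 50 nM Rango biosensor preincubated 5 min with compound (room temperature, PBS with DTT, Tween-20, BSA). No-importin wells as positive control.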
Luc counter – blocks Kinase-Glo luciferase, a counter-screen artifact | Q27757 | Kinase-Glo luciferase, ATP luminescence, 8 min | Potency, µM (highest dose often 38.3 µM), without a hit: at the highest dose activity change, negative = inhibition, usual class: inhibitors | hit rate 0.28% among 200,000; note: % is set by controls: 0 for no effect and ±100 for the full control effect; nearly all actives have a fitted effect of over 60% in size
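Kinase-Glo luciferase light output from ATP and luciferin was measured with 10 uM ATP, within the enzyme's linear range. Buffer: 50 mM imidazole pH 7.2, 50 mM KCl, 7 mM MgCl2, 0.01% Tween 20, 0.05% BSA; luminescence read after 8 min at ambient temperature.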
Tb PFK block – T. brucei PFK enzyme inhibition; O15648; T. brucei PFK, ADP-Glo luminescence; Potency, µM (top dose mostly 57.5 µM), for inactives: top-dose activity, negative = inhibition, most hits filed as inhibitors; hit rate 0.17% among 330,000;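 note: 0% = uninhibited 1x PFK enzyme wells and -100% = no-enzyme wells; nearly all actives have a fitted effect of over 60% in size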
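PFK 1.25 nM, F6P 0.5 mM, ATP 0.1 mM, 0.1 M TEA pH 8.0, 5 mM MgCl2, 0.01% Tween20, 0.1% BSA; 45 min RT. ADP-Glo readout. qHTS titration up to 57 uM; curves fitted, compounds curve-classed.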
* marks the source's active call; other numbers are inactive results; ? = inconclusive; / = no result shown; [ ] = dose if it differs, or a comment. Unless noted, calls come from the whole dose curve; as a rule, active = well fitted curve in the direction sought with a large enough effect; inconclusive = small, poorly fitted or top-dose-only effect, or another doubt; inactive = no such curve, though single readings can be large; an effect the other way counts as inactive or inconclusive. Potency is the fitted concentration of half-maximal effect.

SMILES	Rango dissoc inh	Chronic BCR inh	LMNA splice mod	Rango-impB inh	Luc counter	Tb PFK block
Cc1cc(N2CCN(C(c3ccccc3)c3ccc(Cl)cc3)CC2)n2ncnc2n1 (stereo not drawn)	14%	0%	?	1%	0%	0%
CN1Cc2c(N3CCOCC3)nc(SCc3ccccc3)c(C#N)c2CC1(C)C	8.2µM*	?	?	?	/	-2%
O=c1[nH]nc(-c2ccccc2)c2ccccc12	1%	1%	/	-2%	/	2%
Cc1cccc(-n2c3nc(=O)[nH]c(=O)c-3cc3cc([N+](=O)[O-])ccc32)c1	-11%	12µM*	?	?	3%	-11%
Cc1ccc(S(=O)(=O)C2(C(=O)Nc3ccc4c(c3)OCO4)CC2)cc1	12%	0%	-7%	0%	2%	0%
CCOCCCN(C(=O)CNC(=O)c1ccco1)C(C(=O)NC1CCCC1)c1ccccc1C (stereo not drawn)	-19%	?	0%	-6%	1%	0%
CCCCCc1ccc(C2=NNC(=O)CC2)cc1	0%	?	/	2%	/	2%
O=C(Nc1ccccn1)c1ccco1	-8%	11%	-3%	1%	-7%	0%
Cc1ccsc1C(=O)Nc1ccc2c(c1)OCCO2	-17%	?	-14%	1%	10µM*	-12%
Cc1ccsc1/C=C1\CCc2ccccc2C1=O	4%	-29%	9%	-2%	10µM*	-25%
CCCCCC1CC1C(=O)N/N=C/c1ccc(N(C)C)cc1 (stereo not drawn)	8.2µM*	?	8%	?	-7%	-5%
Cc1cc(C)c2c(=O)[nH]c(SCC(=O)NCc3ccccc3)nc2n1	-5%	?	?	?	-2%	4%
CCc1nnc(SCC(=O)N2CCCc3ccccc32)nc1CC	0%	17%	7%	-2%	4%	3%
C=CCNC(=S)NNC(=O)COc1cccc(Cl)c1	0%	18µM*	-1%	-1%	-3%	4%
CCCc1ccc(-c2cc(C(=O)NN3CCOCC3)c3ccccc3n2)cc1	0%	?	9%	6%	-6%	1%
O=C(Nc1ccc2c(c1)OCCO2)c1coc2ccccc2c1=O	?	1%	-5%	?	8.9µM*	6%
Cc1ncoc1C(=O)Nc1ccc2c(c1)OCCO2	0%	-3%	-4%	-1%	?	-20%
O=C1C(C=Nc2ccccc2)=C(O)c2ccccc21	-8%	?	-5%	6%	13µM*	-6%
O=S(=O)(c1ccc(F)cc1)n1ccc2cccnc21	3%	-1%	-12%	0%	-1%	5%
Cc1cccc(-n2c3nc(=O)[nH]c(=O)c-3cc3c(C)nn(-c4ccccc4)c32)c1C	-7%	4%	-8%	?	1%	-4%
C/C(=N/NC(N)=S)c1ccc(Br)s1	12%	20µM*	?	-3%	-5%	-7%
COC(=O)c1cccc(C(=O)N2CCC(CO)(CCc3ccccc3)CC2)c1	5%	-1%	/	0%	/	-1%
Cc1ccccc1C(=O)Nc1ccc2c(c1)OCCO2	1%	?	/	1%	/	-10%
Cc1occc1C(=O)Nc1ccc2c(c1)OCCO2	3%	?	0%	-2%	7.1µM*	-22%
CCNC(=S)NNC(=O)c1cc(-c2ccc(OCC)cc2)nc2ccccc12	1%	?	16%	2%	1µM*	-3%
O=C(NCC1CC1)c1ccc(Oc2cc(Cl)cc(Cl)c2)o1	-8%	?	/	0%	/	-8%
CCC(C)NC(=O)c1c(N)n(/N=C/c2cccnc2)c2nc3ccccc3nc12 (stereo not drawn)	3.3µM*[inhibitor]	?	0%	?	1%	-1%
